Screening results: PubChem BioAssay, Columbia University Molecular Screening Center
This is a sample that favours compounds with a hit; in the whole collection about 1% have one here.
HUVEC tox TNFa – toxic to HUVEC cells under TNF alpha stimulation. HUVEC TNFalpha-stimulated, Hoechst cell count, imaging. cell count reduction, % at 2 µM. 93,000 compounds, 0.17% hits. AID 848;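 active means cell count reduction exceeding the screen mean by over 5 SD, scaled to untreated wells per plate, cut at about 78% in these data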;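 further: cells counted after 24 h of TNF alpha exposure following the 1 h pretreatment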
VCAM1 TNFa inh – reduces TNF alpha induced VCAM1 expression in HUVEC. HUVEC TNFa-induced VCAM-1 immunofluorescence, high-content imaging. inhibition, % at 2 µM. 95,000 compounds, 0.48% hits. AID 802;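 active means inhibition above the batch mean plus 3 SD, with images confirmed as a hit by eye, cut at about 37% in these data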;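 further: 0% = TNF-stimulated DMSO wells and 100% = unstimulated control wells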
E-sel TNF inh – TNF alpha driven E-selectin expression inhibition; inhibition, % at 2 µM; 120,000 compounds, 0.71% hits; HUVEC TNFa-induced E-selectin immunofluorescence, high content;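 active means inhibition above the batch mean plus 3 SD, and confirmed as a hit on visual image review, cut at about 43% in these data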;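 further: 0% = TNF-stimulated DMSO wells and 100% = unstimulated control wells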
cytoskel mod – alters cytoskeleton assembly in HUVEC cells; HUVEC TNFa F-actin phalloidin imaging, high content; inhibition, % at 2 µM; 91,000 compounds, 0.18% hits; AID 836;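 active means inhibition above the batch mean plus 3 SD and confirmed as a hit by visual image inspection, cut at about 30% in these data, passing the limit was not always enough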
Numbers without * were called inactive; nt = no result given.

SMILES	HUVEC tox TNFa	VCAM1 TNFa inh	E-sel TNF inh	cytoskel mod
COC(=O)CNC(=O)Cn1ccc2ccccc2c1=O	-27.8	-1.0	-33.8	49.1
CSc1ccc(S(=O)(=O)Nc2ccc3c4c(cccc24)CC3)cc1	17.5	43.6*	25.8	-45.8
COc1cc(C(=O)Nc2ccc(N3CCOCC3)cc2)ccc1OCc1c(C)noc1C	nt	nt	-23.9	nt
Cc1ccc(-c2nc(CSCC(=O)Nc3cc(C)on3)c(C)o2)cc1	88.9*	38.3	nt	-9.1
O=C(NC1CCCCC1)c1ccc(Cn2cc(Cl)cn2)cc1	-53.8	4.0	3.0	nt
O=C(COc1ccc(Cl)cc1Cl)NCCCCc1ccccc1	-12.7	-0.9	-62.0	8.9
Cc1cc(C(=O)NN=C2CCCCC2)c2ccccc2n1	nt	nt	-9.9	nt
Cc1cc(C)n(C(=O)CNC(=O)CCc2ccccc2)n1	-31.8	15.4	99.0*	-15.9
CCCc1[nH]nc2c1C(c1cccnc1)C(C#N)=C(N)O2 (stereo unspecified)	82.4*	86.9*	nt	-64.5
CCCCNC(=O)OC1CCS(=O)(=O)C1 (stereo unspecified)	-27.8	8.2	-25.9	8.1
COC(=O)CSc1nc(N)nc(C)c1Br	-4.0	10.3	62.8*	-28.6
COc1ccc(Oc2nc(SC)nc3ccccc23)cc1	4.1	-0.6	26.2	-17.1
Cc1cccc(Oc2coc3cc(OC(=O)c4cc5ccccc5oc4=O)ccc3c2=O)c1	2.5	20.3	-35.8	20.7
CO/N=C/C(=N\Nc1ccc(OC)cc1)C(=O)c1ccc(F)cc1	nt	nt	-10.9	nt
Cn1c(=O)[nH]c(=O)c2c1nc(N1CCCCCC1)n2CC(N)=O	-8.7	9.7	-41.6	-5.9
COc1ccccc1NC(=O)C(NC(=O)OC(C)(C)C)C(C)OCc1ccccc1 (stereo unspecified)	-42.3	-25.0	12.6	-2.3
Cc1ccc(NC(=S)N(Cc2cccs2)Cc2cc3cccc(C)c3[nH]c2=O)cc1	nt	nt	-11.5	nt
O=C(COC(=O)C1c2ccccc2Oc2ccccc21)NC1CCS(=O)(=O)C1 (stereo unspecified)	-18.1	9.4	nt	72.5*
CC(C)Cn1c(-c2cccs2)nc2ccccc21	3.9	-2.8	84.8*	-8.5
COc1ccc(CN2CC(C(=O)NCCC3=CCCCC3)CC2=O)cc1 (stereo unspecified)	-31.5	6.2	-3.3	-18.8
O=C1c2ccccc2NC(c2ccc(Cl)cc2Cl)N1O (stereo unspecified)	-27.9	4.1	-3.8	28.7
COc1ccccc1Cc1nc(-c2ccncc2)no1	nt	nt	77.3*	nt
CCC(=O)Nc1sc2c(c1C#N)CC(C)(C)NC2(C)C	22.8	4.7	nt	-26.8
CCCn1c(SCC(=O)N2CCCC(C)C2)nnc1-c1ccccn1 (stereo unspecified)	nt	nt	-1.7	nt
COc1cccc(/C=N/NC(=O)c2c(-c3ccccc3)noc2C)c1	0.0	5.7	53.7*	5.1
SMILES	HUVEC tox TNFa	VCAM1 TNFa inh	E-sel TNF inh	cytoskel mod
c1csc(C(c2nnnn2C2CCCC2)N2CCCC3(CCCCC3)C2)c1 (stereo unspecified)	-3.0	12.6	56.6*	-6.0
Cc1ccc(S(=O)(=O)N2CCN(C(=O)C3COc4ccccc4O3)CC2)cc1C (stereo unspecified)	-10.5	6.1	79.0*	8.9
Cc1ccc(CNC(=O)Cn2ccc3ccccc3c2=O)o1	67.7	-13.7	nt	35.8*
CCc1ccc(-c2nc(CS(=O)CC(=O)NCc3cccnc3)c(C)o2)cc1 (stereo unspecified)	nt	nt	-2.5	nt
CC(NCc1ccc2c(c1)OCO2)C(=O)NC1CCCc2ccccc21 (stereo unspecified)	94.8*	nt	1.0	6.9
Cc1cc([N+](=O)[O-])nn1CC(=O)NNC(=S)Nc1ccc(F)cc1	-20.8	2.6	-13.8	16.0
O=C(COc1ccc(Br)cc1)Nc1ccncc1	0.8	3.3	-39.0	-20.4
COCCNC(=O)C(c1ccc(F)cc1)N(CC1CCCO1)C(=O)CCC(=O)Nc1ccccn1 (stereo unspecified)	-28.7	-13.5	69.1*	-1.3
c1ccc(Nc2nc3ccccc3n3cnnc23)cc1	nt	nt	87.2*	nt
CCn1cc(C(=O)NCc2ccco2)c(=O)c2cc(S(=O)(=O)N3CCc4ccccc4C3)ccc21	-13.1	-2.8	100.0*	-31.4
COC(=O)CN(c1ccc(F)cc1)S(=O)(=O)c1ccc2c(c1)OCCO2	2.5	28.6	-1.4	96.3*
CC(CCc1ccccc1)NC(=O)N1CCOCC1 (stereo unspecified)	nt	nt	-20.3	nt
O=C(NCc1ccco1)c1ccc(CS(=O)(=O)Cc2ccc(Cl)cc2)o1	79.1*	92.8*	nt	-10.1
COc1cccc(/C=C/C(=O)OCC(=O)Nc2ccc(Cl)c(S(=O)(=O)N(C)C)c2)c1	nt	nt	69.0*	nt
CC1CCN(S(=O)(=O)c2ccc(NC(=O)CSc3ncccc3C(=O)O)cc2)CC1	nt	nt	61.9*	nt
C/C(=N\Nc1cc(-c2ccccc2)nc(-c2ccccc2)n1)c1ccc(O)c(C)c1	nt	nt	79.8*	nt
COc1ccc(NC(=O)CN(C)CC(=O)Nc2ccccc2SC)cc1	nt	nt	70.2*	nt
O=C(Nc1ccc2oc(-c3cccnc3)nc2c1)c1ccc([N+](=O)[O-])o1	nt	nt	96.9*	nt
CCOc1cc(C(=O)NCCCn2ccnc2)cc(OCC)c1OCC	nt	nt	88.3*	nt
O=S(=O)(c1ccccc1F)N(Cc1ccco1)Cc1nnc(-c2ccccc2Br)o1	-33.9	-12.0	nt	-9.9
COCCN(C(=O)CCCC(=O)Nc1ccccn1)C(C(=O)NC1CCCC1)c1ccc(C)cc1 (stereo unspecified)	-6.2	2.4	nt	-16.4
COc1ccccc1N1CCN(c2cc(C)nc3nc(C)nn23)CC1	nt	nt	17.8	nt
Clc1ccc(-n2ncc3c(NCc4ccc5c(c4)OCO5)ncnc32)cc1	28.5	80.3*	-20.6	-14.8
CC(C)N(Cc1nc(-c2ccccc2)no1)C(=O)c1ccc2c(c1)OCO2	8.4	15.8	3.4	-35.5
CCC(=O)Nc1ccccc1C(=O)NC1CCCCC1	-15.6	-8.7	0.3	12.4
SMILES	HUVEC tox TNFa	VCAM1 TNFa inh	E-sel TNF inh	cytoskel mod
Cc1cc(SCc2cc(=O)[nH]c3ccccc23)nc2ccccc12	34.0	17.9	64.0*	-2.4
Cc1cccc(N2C(=O)CC(N(C(=O)c3ccco3)c3cccc(C)c3)C2=O)c1 (stereo unspecified)	-20.2	12.3	25.4	4.5
FC(F)(F)c1n[nH]c(=S)n1/N=C/c1ccco1	nt	nt	12.6	nt
Cc1cc(C)n(CC(O)COc2ccc(OCC(O)Cn3nc(C)cc3C)cc2)n1 (stereo unspecified)	-14.4	-1.5	3.9	4.6
COc1cc(NC(=O)C(C)C)ccc1NC(=O)c1ccco1	-16.7	14.0	nt	-18.4
Cc1c(NC(=S)NC(=O)C2CCCCC2)c(=O)n(-c2ccccc2)n1C	nt	nt	24.3	nt
COc1ccc(C(=O)C(CN2CCCC2)c2ccccc2)cc1 (stereo unspecified)	-4.5	83.8*	nt	6.9
COc1ccc(S(=O)(=O)N2CCN(c3nc4ccccc4nc3-n3nc(C)cc3C)CC2)cc1	nt	-45.4	-14.1	-12.0
Cc1c(Cl)cnc(NC(=O)COC(=O)c2nn(C)c(=O)c3ccccc23)c1Cl	nt	nt	64.3*	nt
Cn1c(=O)[nH]c(=O)c2c1ncn2CCN1CCOCC1	-16.2	-3.3	6.6	-15.9
O=C(Cn1cccc1C(=O)c1ccccc1)NCc1ccco1	-14.3	-9.6	nt	-4.3
COCCOC(=O)c1[nH]c2c(c1C)C(=O)CC(c1ccccc1)C2 (stereo unspecified)	60.2	56.2*	13.8	22.0
CCCOc1ccc(C(=O)C(CN2CCCC2)c2ccccc2)cc1 (stereo unspecified)	nt	nt	4.8	nt
COc1ccc(CC(=O)Nc2ccc(-c3noc(-c4cccc(OC)c4)n3)cc2)cc1	9.5	39.1*	-10.4	-20.0
